# Results published in PubChem BioAssay AID743158 (Broad Institute, 2013).
# Potency and affinity values are given separately. Activity calls are given as the source filed them.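 Rule for the calls: active = cell killing with a fitted half-maximal concentration at most twice the top valid dose tried; inconclusive = flat fit between -70 and -30 percent, or an invalid fit; inactive = the rest.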
# Experiment: A549 cell cytotoxicity, dose response, cytotoxicity control, CellTiter-Glo luminescence, dry powder, set 5 (AID 743158)
# Settings: A549 viability, CellTiter-Glo ATP luminescence, 72 h; series mostly up to 26 µM; activity change, negative = cytotoxicity: at the top concentration
SMILES,"activity change, negative = cytotoxicity",outcome
CCOC(=O)c1c(-c2ccc(F)cc2)csc1NC(=O)CN1CCN(CC)CC1,7.96% (inactive),–
CCOC(=O)c1c(NC(=O)CNCCN(C)C)sc(C)c1-c1ccccc1,19.6% (inactive),–
COC(=O)C1=C(C)N(Cc2ccc(Cl)cc2)C(=S)NC1c1ccc(Br)cc1 (centres undefined),10.9% (inactive),–
Cc1ccc(OCCn2c(SCCO)nc3ccccc32)c(C(C)C)c1,-1.14% (inactive),–
CCOc1ccc(OCCn2c(=S)[nH]c3ccccc32)cc1,-5.18% (inactive),–
Cc1ccc(OCCn2cnc3ccccc32)cc1,13.4% (inactive),–
COC(=O)C1=C(C)N(Cc2ccccc2)C(=S)NC1c1ccc(Br)cc1 (centres undefined),11.9% (inactive),–
CCOC(=O)c1c(NC(=O)CN2CCN(C)CC2)sc(C)c1-c1ccc(C)cc1,1.65% [at 12 µM] (inactive),–
COC(=O)C1=C(C)N(Cc2ccc(Br)cc2)C(=S)NC1c1ccc(F)cc1 (centres undefined),14.4% (inactive),–
O=c1[nH]c2ccccc2n1CCOc1ccccc1,–,inactive
Cc1cccc(OCCn2c(=S)[nH]c3cc(C(F)(F)F)ccc32)c1,-7.82% (inactive),–
Cc1ccccc1OCCn1c(=S)[nH]c2ccccc21,6.12% (inactive),–
COC(=O)C1=C(C)N(Cc2ccc(Br)cc2)C(=S)NC1c1ccc(OC)cc1 (centres undefined),7.24% (inactive),–
Fc1cccc2c1[nH]c(=S)n2CCOc1ccccc1,22.4% (inactive),–
Fc1ccccc1OCCn1c(=S)[nH]c2ccccc21,8.89% (inactive),–
Cc1ccc(OCCn2c(C)nc3ccccc32)cc1,15.3% (inactive),–
CCOC(=O)c1c(-c2ccc(OC)cc2)csc1NC(=O)CN(C)CC(=O)N(C)C,-0.238% (inactive),–
COC(=O)C1=C(C)N(Cc2ccc(F)cc2)C(=S)NC1c1cccc(F)c1 (centres undefined),12.2% (inactive),–
S=c1[nH]c2cccc(Cl)c2n1CCOc1ccccc1,3.73% (inactive),–
